Measured values taken from PMC4552634, “A New Set of Chemical Starting Points with Plasmodium falciparum Transmission-Blocking Potential for Antimalarial Drug Discovery” (PLoS ONE, 2015).
About 3,200 (25%) of roughly 13,000 compounds showed an effect of 50% or more. The list shows a part of the results.

test system: P. falciparum stage V gametocytes; set-up: BacTiter-Glo ATP luminescence viability of purified stage V gametocytes in 384-well plates, per cent inhibition versus DMSO; conditions: 48 h, 5 µM; inhibitor

Row | Structure (SMILES) | % Inhibition
1 | CC(C)C[C@H](NC(=O)c1cccc(F)c1)C(=O)N[C@H](/C=N/NC(=O)c1ccccc1)CCc1ccccc1 [TCMDC-135679] | 8.745%
2 | CC[C@H]1CN2CC[C@H]1C[C@@H]2[C@H](O)c1ccnc2ccc(O)cc12 [TCMDC-132025] | 31.63%
3 | CC(=O)Nc1ccc(C(=O)Nc2ccc(-c3csc(-c4nc5ccccc5[nH]4)c3)cc2)cn1 [TCMDC-132393] | 4.532%
4 | Clc1ccc2c(NCCNc3ccnc4cc(Cl)ccc34)ccnc2c1 [TCMDC-137882] | 57.8%
5 | CCC(C)CN1CCCN(c2ccc(NC(=O)c3cccs3)cc2)CC1 (stereo not shown) [TCMDC-134998] | 9.826%
6 | O=C(Nc1cccc(-c2ccc(-c3nc4cc(C(F)(F)F)ccc4[nH]3)s2)c1)c1ccncc1 [TCMDC-136960] | -10.77%
7 | CCCCCCN1CCCN(Cc2ccc(C(=O)Nc3ccc(CCC)cc3)cc2)CC1 [TCMDC-136424] | 9.552%
8 | Nc1c(Cl)cc(C(O)CNCCCCCOCCc2ccc3occc3c2)cc1Cl (stereo not shown) [TCMDC-132085] | 27.47%
9 | N#Cc1ccc2c(c1)CCN(CCC1CCC(NC(=O)/C=C/c3cccc4cc[nH]c34)CC1)CC2 (stereo not shown) [TCMDC-139671] | -14.99%
10 | O=C(CSc1nc(-c2ccccc2Cl)ns1)Nc1ccc2c(c1)OCO2 [TCMDC-124546] | 53.36%
11 | CCc1c(C)nc(-n2nc(C)cc2NC(=O)c2cccc3ccccc23)[nH]c1=O [TCMDC-124936] | 19.12%
12 | CN1CCCC1CCNC(=O)[C@H](CC1CCCCC1)NC(=O)c1ccc(O)c(-c2ccc(Cl)c(Cl)c2)c1 (stereo partly shown) [TCMDC-140855] | 48.17%
13 | O=S(=O)(c1c(Cl)cccc1Cl)N1CCCCC(c2ccc(C(F)(F)F)cc2)=N1 [TCMDC-134537] | 50.16%
14 | Oc1ccc(CN2CCN(CCOC(c3ccc(F)cc3)c3ccc(F)cc3)CC2)cc1Cl [TCMDC-135691] | 8.088%
15 | C=C(C)C1CC=C(CN2CCCC(n3ccc4cc(NC(=O)c5ccco5)ccc43)CC2)CC1 (stereo not drawn) [TCMDC-135090] | -20.08%
16 | O=C(c1cc2cccc([N+](=O)[O-])c2[nH]1)N1CCC(CCN2CCC(c3c[nH]c4ccccc34)CC2)CC1 [TCMDC-139880] | 92.61%
17 | CC(C)c1ccc(NC(=O)c2ccc(CN3CCCN(CC4CCCCC4)CC3)cc2)cc1 [TCMDC-136417] | -19.72%
18 | CCOc1cc(C(=O)NC2CC(C)(C)NC(C)(C)C2)ccc1-c1nc2ccc(Cl)cc2[nH]1 [TCMDC-140404] | 39.53%
19 | O=C(/C=C/c1ccc(Cl)c(Cl)c1)N1CCC(CN2CCC(c3c[nH]c4ccc(NS(=O)(=O)c5cccs5)cc34)CC2)CC1 [TCMDC-139955] | 57.44%
20 | Fc1ccc2nc(-c3ccc(-c4ccc(CNCc5ccccc5)cc4)cc3)[nH]c2c1 [TCMDC-132706] | -8.739%
21 | CCCC(CNCc1cccc(OC(F)(F)C(F)F)c1)CNc1cc(=O)c2ccccc2[nH]1 (stereo not shown) [TCMDC-139430] | -8.212%
22 | CN1CCN(CCCN(Cc2csc(-c3ccc(CNCc4ccccc4)cc3)n2)S(=O)(=O)c2ccccc2)CC1 [TCMDC-141600] | 63.87%
23 | CCc1nnc2sc(-c3cccc(NC(=O)c4ccc(C)c([N+](=O)[O-])c4)c3)nn12 [TCMDC-125124] | -17.45%
24 | O=C(N[C@H]1CCN(Cc2ccc(OC3CCN(Cc4ccccc4)CC3)cc2)C1)c1ccc(Cl)c(Cl)c1 [TCMDC-140265] | 57.35%
25 | NC1(C(=O)O)Cc2ccc(Cl)cc2C1 (stereo not shown) [TCMDC-131768] | 8.887%

Row | Structure (SMILES) | % Inhibition
26 | CN(C)CCCN1CCN(C(=O)c2cccc(-c3noc(C(F)(F)F)n3)c2)CC1 [TCMDC-132384] | -19.31%
27 | COc1cccc(NC(=O)[C@H](C(C)C)n2c(=O)[nH]c3ccccc3c2=O)c1 [TCMDC-125133] | 96.89%
28 | Cc1cc(NC2CCN(CC3CCCCC3)C2)nc(Nc2ccc(Cl)cc2)n1 (stereo not drawn) [TCMDC-137018] | 51.98%
29 | CN(CCCNC(=S)NC12CC3CC(CC(C3)C1)C2)CCCNc1ccnc2cc(Cl)ccc12 [TCMDC-137885] | 114.9%
30 | CC1CCN(CC[C@H]2CCCN2S(=O)(=O)c2cccc(NC(=O)c3ccc(-c4ccc(Cl)cc4)o3)c2)CC1 [TCMDC-141078] | -28.73%
31 | COc1ccc(CCn2c(=N)c(C(=O)NC3CCCC3)cc3c(=O)n4ccccc4nc32)cc1 [TCMDC-124552] | 4.624%
32 | O=[N+]([O-])c1ccc(Oc2c(Cl)cc(S(=O)(=O)NC3CCC(CN4CCC(c5c[nH]c6ccccc56)CC4)CC3)cc2Cl)c(Cl)c1 (stereo not shown) [TCMDC-140165] | 62.46%
33 | CCN(CC)S(=O)(=O)c1ccc(Cl)c(C(=O)Nc2ccc3nc(C)sc3c2)c1 [TCMDC-124376] | 33.54%
34 | COc1cc(OC)nc(-c2cccc(NC(=O)c3ccc4c(=O)n(CCN5CCCCC5)cnc4c3)c2)n1 [TCMDC-132360] | -43.17%
35 | CCN1CCN(c2ccc(Nc3c4ccccc4nc4ccccc34)cc2)CC1 [TCMDC-124255] | 96.72%
36 | O=C1CCCN1CCCNCc1cccc(-c2ccc(-c3nc4ccc(C(F)(F)F)cc4[nH]3)cc2)c1 [TCMDC-132761] | -39.05%
37 | O=C(Nc1cc(F)cc(F)c1)N1CCOC(CCN2CCC3(CCc4ccccc43)CC2)(c2ccc(Cl)c(Cl)c2)C1 (stereo not drawn) [TCMDC-135331] | -8.718%
38 | CC(=O)c1cccc(NC(=O)NC2CCN(c3ccnc(Nc4ccc(F)cc4)n3)C2)c1 (stereo not shown) [TCMDC-133594] | -13.54%
39 | CC(Cc1ccc(OCCN2CCN(c3ccc(Cl)cc3)CC2)cc1)NCC(O)c1cccc(C(F)(F)F)c1 (stereo not shown) [TCMDC-131530] | 29.05%
40 | CCn1ccc2c3c(N)nc(N)nc3ccc21 [TCMDC-139864] | 0.4857%
41 | COc1ccccc1C1CC(c2ccc(Br)cc2)=NN1C(=O)c1ccccc1 (stereo not shown) [TCMDC-125622] | 32.36%
42 | COc1ccc(-c2cccc(NC(=O)c3ccc(Cl)cc3)c2)cc1CN(C)CCN(C)C [TCMDC-132605] | -10.06%
43 | NCC1CCCN1Cc1cccc(-c2ccc(-c3nc4ccccc4[nH]3)s2)c1.O=C(O)C(F)(F)F (stereo not shown) [TCMDC-132987] | 77.53%
44 | Cc1cccc2[nH]c(-c3ccc(-c4ccc(CNCc5ccccc5)cc4)cc3)nc12 [TCMDC-132701] | -18.64%
45 | S=C(NN=Cc1ccccn1)NC1CC2C=CC1C2 (stereo not shown) [TCMDC-125752] | 132.2%
46 | Cc1onc(-c2ccccc2)c1-c1nc(NC2CCCC(C)C2)no1 (stereo not shown) [TCMDC-134202] | -14.49%
47 | COc1ccc2nccc([C@@H](O)CN3CCC(NC(=O)Cc4cccc5c(Br)cccc45)CC3)c2c1 [TCMDC-141111] | 22.03%
48 | CCCCCCCNC(=O)NCC1CCCN(CCCCCNC(=O)/C=C/c2ccc(Cl)c(Cl)c2)C1 (stereo not shown) [TCMDC-139518] | 11.83%
49 | O=C(NCC1CCC(C(=O)NCc2cccc3ccccc23)CC1)c1ccc(O)c(-c2ccc(Cl)c(Cl)c2)c1 (stereo not shown) [TCMDC-140895] | -0.9635%
50 | CCCCCN1CCCN(Cc2cccc(NC(=O)c3ccc(-c4ccccc4)cc3)c2)CC1 [TCMDC-141845] | -85.57%

Row | Structure (SMILES) | % Inhibition
51 | O=C(c1cc(-c2ccccc2)n[nH]1)N1CCN(S(=O)(=O)c2ccc(Cl)s2)CC1 [TCMDC-124697] | 44.38%
52 | COc1ccc2nccc([C@@H](O)CN3CCC(NCc4cc5cc(C)ccc5s4)CC3)c2c1 [TCMDC-140682] | 12.73%
53 | NC(=O)c1cccc(CNC(=O)NC[C@H]2CN(Cc3ccc(Cl)c(Cl)c3)CCO2)c1 [TCMDC-138745] | 31.93%
54 | CC(C)[C@H](NC(=O)c1ccc(O)c(-c2ccc(Cl)c(Cl)c2)c1)C(=O)NCCN1CCOCC1 [TCMDC-140850] | -3.222%
55 | O=C(CC(=O)Nc1cc(Cl)cc(Cl)c1)Nc1cc(Cl)cc(Cl)c1 [TCMDC-124303] | 1.845%
56 | CCC(=O)Nc1ccc(Nc2nc(C)cc(N3CCCC3)n2)cc1 [TCMDC-124971] | -15.13%
57 | Cc1nn(C2CCS(=O)(=O)C2)c(C)c1C1Nc2ccccc2C(=O)N1Cc1ccc2c(c1)OCO2 (stereo not shown) [TCMDC-125241] | 62.63%
58 | O=C(NCc1ccccc1[S+]([O-])c1ccccc1CO)C(F)(F)F (stereo not shown) [TCMDC-137886] | 0.169%
59 | O=c1cc(NCCCNCc2[nH]c3cc(Cl)ccc3c2Cl)[nH]c2ccccc12 [TCMDC-139966] | -23.52%
60 | CCCC1N=C(N)N=C(N)N1c1ccccc1 (stereo not shown) [TCMDC-131293] | -19.04%
61 | O=C(Nc1ccccc1)N(Cc1cccc(-c2cccc(CNCc3ccc4c(c3)OCO4)c2)c1)C1CCN(Cc2ccccc2)CC1 [TCMDC-140590] | 57.66%
62 | Cc1ccc(-n2ncc(C(=O)Nc3cc(Cl)cc(Cl)c3)c2C2CCNCC2)cc1C [TCMDC-124409] | 57.45%
63 | COc1cc(CNCCCNc2cc(=O)c3ccccc3[nH]2)c2c(c1)C(C)CN2C(=O)OC(C)(C)C (stereo not shown) [TCMDC-140390] | -23.23%
64 | COc1cc(C(=O)NC2CCc3ccccc32)cc(Cl)c1OC (stereo not shown) [TCMDC-124601] | 17.65%
65 | COc1cccc(CN2CCC3(CC2)CN(C(=O)Nc2ccc(Cl)c(Cl)c2)C3)c1 [TCMDC-136484] | -4.115%
66 | CCN1CCCC1CN(Cc1ccc(-c2ccc(C(F)(F)F)cc2)cc1)C(=O)Cn1c(CCc2cccc(F)c2F)nc(=O)c2ccccc21 (stereo not shown) [TCMDC-141061] | 68.75%
67 | Cc1cc(N)c2cc(NC(=O)/C=C/c3ccccc3)ccc2n1 [TCMDC-139337] | 92.06%
68 | c1ccc(CN2CCC(NCc3ccccc3-c3cccc(CNC4CCCC4)c3)CC2)cc1 [TCMDC-140472] | 106.9%
69 | COc1ccc2c(NN=Cc3ccncc3)ccnc2c1 [TCMDC-142030] | -7.897%
70 | CS(=O)(=O)CCNCc1cccc(-c2ccc3c(Nc4ccc(Oc5ccccc5)cc4)ccnc3c2)c1 [TCMDC-138477] | 27.24%
71 | O=C(Cn1c(CCc2cccc(F)c2F)nc(=O)c2ccccc21)N(CCN1CCCC1)Cc1ccc(-c2ccc(C(F)(F)F)cc2)cc1 [TCMDC-141059] | 66.66%
72 | COC(=O)Nc1cc(C(F)(F)F)ccc1N1CCC(CNS(=O)(=O)c2ccc(OC)cc2)CC1 [TCMDC-134157] | 29.26%
73 | CCCCCCCN1CCC(CC(=O)Nc2ccnc3ccc(OC)cc23)C(CC)C1 (stereo not shown) [TCMDC-139299] | -28.07%
